B2AR arrestin: qHTS assay of beta-arrestin-biased ligands of beta2-adrenergic receptor. beta-arrestin recruitment to beta2AR, cell-based reporter. Potency, µM (highest dose often 46.1 µM), for inactives: top-dose activation, usual class: activators. 330,000 tested, 0.02% active. AID 492947, 2010;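 further: potency means the concentration at half of the fitted maximal effect; 0% = DMSO controls and full agonism = EC100 isoproterenol or metaproterenol; nearly all actives have a fitted effect of over 65% in size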
DRD3 antagonist: qHTS of D3 Dopamine Receptor Antagonist: qHTS. D(3) dopamine receptor (Homo sapiens), P35462. D3R cells, DiscoveRx beta-arrestin luminescence, antagonist mode; active compounds read low. 360,000 tested, 2.5% active. max response, negative = inhibition, %. AID 652054, 2013; in the data active means max response below about -50%; inconclusive means no clear call, values can overlap the other calls; further: on the % scale 0 is the no-effect control and ±100 the full control effect
Target sequence (P35462 whole entry, looked up): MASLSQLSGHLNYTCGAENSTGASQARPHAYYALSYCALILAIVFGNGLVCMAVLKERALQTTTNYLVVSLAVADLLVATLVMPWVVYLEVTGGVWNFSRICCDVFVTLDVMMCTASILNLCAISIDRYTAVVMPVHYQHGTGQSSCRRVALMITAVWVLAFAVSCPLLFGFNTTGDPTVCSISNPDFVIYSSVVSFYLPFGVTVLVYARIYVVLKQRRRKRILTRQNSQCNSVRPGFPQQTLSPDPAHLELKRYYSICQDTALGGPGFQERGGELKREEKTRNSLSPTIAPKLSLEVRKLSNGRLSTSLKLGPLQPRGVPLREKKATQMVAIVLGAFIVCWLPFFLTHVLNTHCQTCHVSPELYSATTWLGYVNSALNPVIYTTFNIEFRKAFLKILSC
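Cells plated overnight at 1500 cells/well, then exposed to library compounds with dopamine controls for 90 minutes at 37 degrees C. DiscoveRx reagent added for 30–60 minutes at room temperature; luminescence read, quantitative HTS format.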
D3 ag: qHTS of D3 Dopamine Receptor Agonist: qHTS. D(3) dopamine receptor (Homo sapiens), P35462. D3R DiscoveRx beta-arrestin cells, luminescence, 90 min. max activation, %. 410,000 tested, 0.58% active; in the data active means max activation above about 30%; further: 0% is about no effect
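Agonist-mode cell screen: cells plated at 1500/well and incubated overnight at 37 °C, then exposed to library compounds for 90 min at 37 °C. Detection reagent was added for 30–60 min at room temperature, and luminescence was read.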
a7 integrin act: qHTS for Activators of Integrin-Mediated Alleviation for Muscular Dystrophy; alpha7betagal myoblasts, beta-gal FDG fluorescence, 48 h; Potency, µM (series often up to 38.3 µM), for inactives: top-dose activation, usual class: activators; 350,000 tested, 0.064% active;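 further: potency means the concentration at half of the fitted maximal effect; 100% = response of the positive control SU9516; nearly all actives have a fitted effect of over 60% in size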
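Alpha7betagal+/- myoblasts (passage 13) were plated 16-24 hr, then exposed to compounds (1:260 dilution of DMSO stock) for 48 hours at 37C. After MPER lysis, β-galactosidase reporter activity was read as FDG fluorescence (ex 480/em 540) after 30 minutes.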
IDH1 R132H inh: qHTS for Inhibitors of mutant isocitrate dehydrogenase 1 (IDH1): qHTS. Isocitrate dehydrogenase [NADP] cytoplasmic (Homo sapiens), O75874. IDH1-R132H enzyme, NADPH consumption, diaphorase/resazurin fluorescence. Potency, µM (titrated, usually from 76.6 µM), for the others: at the top dose activity change, negative = inhibition, most hits filed as inhibitors. 390,000 tested, 0.093% active. AID 602179, 2012; further: potency means the concentration at half of the fitted maximal effect; on the % scale 0 is the no-effect control and ±100 the full control effect; nearly all actives have a fitted effect of over 65% in size
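IDH1-R132H (0.5 ug/mL) preincubated 30 min with compound, then NADPH (0.016 mM) and alpha-KG (2 mM) added; 80 min at RT, pH 7.5. Remaining NADPH coupled via diaphorase/resazurin to fluorescence (540/590 nm); concentration-response curves normalized to no-enzyme control.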
Resorufin autofl: qHTS for Inhibitors of mutant isocitrate dehydrogenase 1 (IDH1): Cherrypicks Autofluorescence Interference; shares compounds with IDH1 R132H inh; Resorufin detection reagent fluorescence interference, cell-free; inhibition of signal, % at 51.2 µM; 750 tested, under 10 active; AID 623980, 2012;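 further: 0% = wells with normal resorufin and full inhibition = wells lacking resorufin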
IDH1 WT: qHTS for Inhibitors of mutant isocitrate dehydrogenase 1 (IDH1): Cherrypicks in WT IDH1; WT IDH1 enzyme, NADPH diaphorase/resazurin fluorescence; Potency, µM (series often up to 115 µM), for the others: at the highest dose activity change, negative = inhibition, usual class: inhibitors; shares compounds with IDH1 R132H inh; 750 tested, 9% active;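 further: potency means the concentration at half of the fitted maximal effect; 0% = full WT IDH1 enzyme control and full inhibition = no enzyme wells; nearly all actives have a fitted effect of over 55% in size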
mIDH1 confirm: qHTS for Inhibitors of mutant isocitrate dehydrogenase 1 (IDH1): Confirmation of Cherrypicks; shares compounds with IDH1 R132H inh; IDH1 R132H enzyme, NADPH diaphorase/resazurin fluorescence; Potency, µM (highest dose often 76.6 µM), for inactives: at the top dose activity change, negative = inhibition, actives largely listed as inhibitors; 750 tested, 83% active; further: potency means the concentration at half of the fitted maximal effect; nearly all actives have a fitted effect of over 50% in size
Starred values were filed as active, the others as inactive; ? = inconclusive; . = no result given. Sampled rows, rich in hits. Any-hit rate of the full collection: about 2.9%. Unless noted, the call rests on the fitted dose curve; in most records, active means well fitted curve in the direction sought with a large enough effect; inconclusive means small, poorly fitted or top-dose-only effect, or another doubt; inactive means no such curve, though single readings can be large; an effect the other way counts as inactive or inconclusive.

SMILES	B2AR arrestin	DRD3 antagonist	D3 ag	a7 integrin act	IDH1 R132H inh	Resorufin autofl	IDH1 WT	mIDH1 confirm
CC(C)(C)c1ccc(OCCCNCc2ccccc2)cc1	-0.4%	?	-25.0	-43.6%	13.8%	.	.	.
Clc1ccc2nc(CN3CCCCC3)cn2c1	0.2%	?	-27.9	-13.6%	4.8%	.	.	.
CCOC(=O)c1c(NC(=O)CN2CCCCC2)sc2c1CCN(C(=O)OCC)C2	0.2%	8.2	20.6	-41.0%	11.7µM*	-1.5	4.6%	6.31µM*
COCc1ccc(-c2c(-c3ccc(OC)cc3)oc(=O)c3cc(OC)c(OC)cc23)cc1	0.0%	97.7	34.0*	0.0%	31.6µM*	-5.0	-4.2%	10µM*
CCCCNc1c(-c2cccc(-c3ccc(OC)cc3)c2)nc2ccc(C)cn12	-4.0%	0.0	-3.8	-42.5%	?	-7.4	?	6.31µM*
CCN1C(=O)[C@H]2[C@@H](c3ccc(-c4ccc(OC)cc4)c(OC)c3)N3CCCC[C@@]3(C(=O)OC)[C@H]2C1=O	-0.1%	-23.6	-0.1	-39.5%	?	5.5	-4.9%	12.6µM*
CC(C)(C)NC(=O)CSc1nc2ccc(Nc3nc(N4CCOCC4)nc(N4CCOCC4)n3)cc2s1	0.6%	36.1	0.8	-27.3%	?	-1.5	-5.3%	20µM*
CCOC(=O)c1c(NC(=O)CN2CCOCC2)sc2c1CCCC2	0.1%	7.3	-4.9	-6.1%	26.1µM*	-7.3	-9.6%	20µM*
O=C(NN1CCCC1)NS(=O)(=O)c1ccc(Cl)cc1	.	.	1.8	.	.	.	.	.
CC1CCN(Cc2cnc(Cl)s2)CC1	-0.3%	-14.6	4.3	-13.8%	-2.0%	.	.	.
CCNC(=O)/C(C#N)=C/c1c(N(Cc2ccccc2)Cc2ccccc2)nc2ccccn2c1=O	0.9%	-11.3	-1.0	-27.1%	?	-4.1	1.2%	20µM*
N/C(CC(=O)Nc1cc(C(F)(F)F)ccc1Cl)=N\O	0.4%	-16.6	-2.4	8.1%	-3.1%	.	.	.
COC(=O)[C@@]12CCCCN1[C@H](c1ccc(-c3ccc(F)cc3)c(OC)c1)[C@@H]1C(=O)N(C)C(=O)[C@@H]12	-0.1%	27.5	11.5	0.0%	39.8µM*	-3.4	3.0%	6.31µM*
COc1ccccc1/C=C/c1ccc2cccc(O)c2n1	-0.4%	-11.7	-17.4	-55.9%	16.0%	.	.	.
COc1ccc(-c2cn3cccnc3n2)cc1NC(=O)Cc1ccccc1	.	.	-4.4	.	16.4%	.	.	.
O=C(NC(c1ccc(Cl)cc1)c1cnccn1)C1CCN(Cc2cccc(C(F)(F)F)c2)CC1 (configuration not stated)	.	?	-18.5	.	.	.	.	.
CC(=O)NC1CC2CCCC(C1)N2S(=O)(=O)c1ccccc1 (configuration not stated)	-0.1%	14.1	8.2	9.9%	2.0%	.	.	.
